# According to PubChem BioAssay (Tox21):
# Records with an inconclusive call do not appear. Where a call stands in place of a potency, no number is given. Active and inactive are the calls of the source. Unless noted, the call rests on the fitted dose curve; in most records, active means well fitted curve in the direction sought with a large enough effect in the repeat runs; inconclusive means weak or mixed curves; inactive means no such curve, though single readings can be large; an effect the other way counts as inactive or inconclusive.
# Experiments:
# [1] = qHTS assay to identify small molecule agonists of the estrogen receptor alpha (ER-alpha) signaling pathway in the presence of an antagonist - cell viability counter screen (AID 1259386);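 further: cells exposed to compounds for 22 h at 37 °C before the viability read; nearly all actives have a fitted effect of over 30% in size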; further: potency means the concentration at half of the fitted maximal effect
# How it was run: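 Read-out: CellTiter-Fluor fluorescence after 1hr reagent incubation, measured in the same wells as the luciferase readout. VM7Luc4E2 cells were exposed to 15 compound concentrations with 10.0nM ICI-182,780 for 22hr at 37C.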
# [2] = biological target: Progesterone receptor (Homo sapiens) (UniProt P06401); test: qHTS assay to identify small molecule agonists of the progesterone receptor (PR) signaling pathway (AID 1346784; calls by dose curve; further: nearly all actives have a fitted effect of over 30% in size; further: potency means the concentration at half of the fitted maximal effect)
# Progesterone receptor (Homo sapiens), sequence (P06401 whole entry, looked up): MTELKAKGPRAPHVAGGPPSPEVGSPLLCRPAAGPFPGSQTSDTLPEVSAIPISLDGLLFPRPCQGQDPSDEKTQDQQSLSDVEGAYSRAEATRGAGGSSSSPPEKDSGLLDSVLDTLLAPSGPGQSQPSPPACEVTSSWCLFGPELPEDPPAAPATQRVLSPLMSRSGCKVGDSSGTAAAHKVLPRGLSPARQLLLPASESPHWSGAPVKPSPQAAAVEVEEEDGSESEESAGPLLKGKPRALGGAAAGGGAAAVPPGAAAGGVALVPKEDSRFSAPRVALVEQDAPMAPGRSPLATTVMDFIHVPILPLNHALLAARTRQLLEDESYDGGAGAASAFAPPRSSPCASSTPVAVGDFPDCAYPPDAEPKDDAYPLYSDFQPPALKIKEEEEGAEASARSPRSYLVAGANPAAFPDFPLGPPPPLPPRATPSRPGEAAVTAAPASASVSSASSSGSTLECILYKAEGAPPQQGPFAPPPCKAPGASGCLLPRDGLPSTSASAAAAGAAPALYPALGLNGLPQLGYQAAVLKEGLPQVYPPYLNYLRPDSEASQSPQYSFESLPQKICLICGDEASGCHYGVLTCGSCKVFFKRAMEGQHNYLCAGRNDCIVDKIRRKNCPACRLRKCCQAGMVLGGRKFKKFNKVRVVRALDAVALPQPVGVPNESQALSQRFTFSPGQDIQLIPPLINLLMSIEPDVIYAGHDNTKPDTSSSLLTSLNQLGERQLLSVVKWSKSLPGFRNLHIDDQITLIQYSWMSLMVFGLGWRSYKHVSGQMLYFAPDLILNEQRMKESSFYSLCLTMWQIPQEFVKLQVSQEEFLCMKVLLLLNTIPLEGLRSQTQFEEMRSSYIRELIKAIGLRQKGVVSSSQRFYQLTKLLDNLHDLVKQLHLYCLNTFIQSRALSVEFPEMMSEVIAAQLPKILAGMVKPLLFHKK
# How it was run: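 HEK 293T PR-UAS-bla reporter cells, 2% charcoal-stripped FBS; 6 hr settle at 37C/5% CO2, compound (DMSO) 16 hr, LiveBLAzer B/G FRET substrate 2 hr RT, fluorescence intensity read.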
# [3] = biological target: Progesterone receptor (Homo sapiens) (UniProt P06401); test: qHTS assay to identify small molecule antagonists of the progesterone receptor (PR) signaling pathway (AID 1346795; active means well fitted inhibition curve with a large enough effect in the signal ratio in the repeat runs, not every such curve was filed as active; the % refers to the signal ratio; further: potency means the concentration at half of the fitted maximal effect)
# How it was run: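 Beta-lactamase reporter, HEK293T PR-UAS-bla line; 2% charcoal-stripped FBS; 6 hr pre-incubation, 37C/5% CO2. Compound + R5020 1 nM final, 16 hr. LiveBLAzer B/G FRET substrate, 2 hr RT; fluorescence intensity read.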
# [4] = qHTS assay to identify small molecule antagonists of the progesterone receptor (PR) signaling pathway - cell viability counter screen (AID 1346798); further: nearly all actives have a fitted effect of over 50% in size; further: potency means the concentration at half of the fitted maximal effect
# How it was run: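 Luminescence readout (CellTiter-Glo, 30 min, RT) of viability in PR-UAS-bla HEK293T cells exposed to compound and R5020 agonist for 16 hr at 37C, 5% CO2; run in the same wells as the beta-lactamase reporter read.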
# [5] = qHTS assay to identify small molecule agonists of the progesterone receptor (PR) signaling pathway - cell viability counter screen (AID 1346799; calls by dose curve; further: nearly all actives have a fitted effect of over 45% in size; further: potency means the concentration at half of the fitted maximal effect)
# How it was run: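 HEK293T PR-UAS-bla, 3,000 cells/well, 2% charcoal-stripped FBS; 6 h settle, compound 16 h at 37C/5% CO2; LiveBLAzer 2 h RT, then CellTiter-Glo 30 min RT, luminescence read.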
# [6] = qHTS assay to identify small molecule antagonists of the TGF-beta/Smad signaling pathway - cell viability counter screen (AID 1346824); further: nearly all actives have a fitted effect of over 50% in size
# How it was run: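 SBE-bla HEK 293T cells, incubated overnight, then compound plus 0.25 ng/mL TGF-beta1 (stock added) for 5 hr at 37 C. Viability was read in the same wells by CellTiter-Glo luminescence after 30 min at room temperature.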
# [7] = qHTS assay to identify small molecule agonists of the TGF-beta/Smad signaling pathway - cell viability counter screen (AID 1346829); further: nearly all actives have a fitted effect of over 45% in size; further: potency means the concentration at half of the fitted maximal effect
# How it was run: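 Cytotoxicity counter screen: CellTiter-Glo luminescence (30 min, room temperature) measured in the SBE-bla HEK 293T reporter wells after 5 hr compound treatment at 37 C and the 2 hr substrate step.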
# [8] = qHTS assay to identify small molecule agonists of the TGF-beta/Smad signaling pathway (AID 1346859; active means well fitted activation curve with a large enough effect in the signal ratio in the repeat runs, not every such curve was filed as active; the % refers to the signal ratio; further: series mostly up to about 77 µM)
# How it was run: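 Read-out: fluorescence at 460 and 530 nm (405 nm excitation) after a 2 hr room-temperature incubation with beta-lactamase FRET substrate. SBE-bla HEK 293T cells had been treated with test compounds for 5 hr at 37 C.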
# [9] = biological target: Thyrotropin-releasing hormone receptor (Homo sapiens) (UniProt P34981); test: qHTS assay to identify small molecule antagonists of the thyrotropin-releasing hormone receptor (TRHR) signaling pathway (AID 1346877; active means well fitted inhibition curve with a large enough effect in the repeat runs, not every such curve was filed as active; further: series mostly up to about 51 µM)
# Thyrotropin-releasing hormone receptor (Homo sapiens), sequence (P34981 whole entry, looked up): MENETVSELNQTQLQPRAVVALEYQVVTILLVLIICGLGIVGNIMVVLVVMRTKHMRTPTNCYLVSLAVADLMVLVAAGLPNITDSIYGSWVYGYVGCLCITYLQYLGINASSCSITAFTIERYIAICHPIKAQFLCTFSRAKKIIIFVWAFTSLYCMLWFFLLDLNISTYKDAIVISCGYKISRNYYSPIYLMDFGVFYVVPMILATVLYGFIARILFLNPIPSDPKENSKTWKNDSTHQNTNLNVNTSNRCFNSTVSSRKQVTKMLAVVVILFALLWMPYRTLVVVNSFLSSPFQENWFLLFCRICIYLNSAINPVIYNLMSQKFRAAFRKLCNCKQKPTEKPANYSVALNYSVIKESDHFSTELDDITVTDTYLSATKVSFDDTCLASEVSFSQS
# How it was run: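 HEK293/TRHR cells, 18 h, 37 °C; Ca2+ dye 2 h; cpd 5 min RT; TRH 1 nM final; fluorescence read 3 min, 1 s intervals; 15 concs, triplicate.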
# [10] = biological target: Thyrotropin-releasing hormone receptor (Homo sapiens) (UniProt P34981); test: qHTS assay to identify small molecule agonists of the thyrotropin-releasing hormone receptor (TRHR) signaling pathway (AID 1346891; calls by dose curve;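 further: HEK293 cells expressing TRHR with calcium dye readout; series mostly up to about 58 µM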)
# How it was run: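 HEK293/TRHR cells, 1500 per well, 18 h 37 °C; Ca dye 2 h 37 °C; pin-tool compound addition (agonist mode); kinetic fluorescence 3 min, 1 s reads; 15 concentrations, triplicate.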
Compound,Potency [1],Potency [2],Potency [3],Potency [4],Potency [5],outcome [6],Potency [7],Potency [8],outcome [9],outcome [10]
CCNc1nc(N)nc(Cl)n1,inactive,inactive,inactive,inactive,inactive,inactive,inactive,inactive,inactive,inactive
CCCCC[C@H](O)/C=C/[C@H]1[C@H](O)CC(=O)[C@@H]1C/C=C\CCCC(=O)O,inactive,inactive,inactive,inactive,inactive,inactive,inactive,–,inactive,inactive
COc1ccc(C(=O)NCc2ccc(OCCN(C)C)cc2)cc1OC,inactive,inactive,inactive,–,inactive,inactive,inactive,inactive,inactive,inactive
CC(C)(C)S,inactive,inactive,inactive,–,inactive,inactive,inactive,inactive,inactive,inactive
CCN(CC)CC(=O)Nc1c(C)cccc1C(=O)OC,inactive,inactive,inactive,–,inactive,inactive,inactive,inactive,–,–
CCCCC(CC)COS(=O)(=O)O (configuration not stated),inactive,inactive,inactive,inactive,inactive,–,inactive,inactive,inactive,inactive
C=CC(=O)NC(C)C,inactive,inactive,inactive,–,inactive,inactive,inactive,inactive,–,–
Nc1ccn([C@H]2CS[C@@H](CO)O2)c(=O)n1,inactive,inactive,inactive,inactive,inactive,–,inactive,inactive,–,–
CCC(=O)OCc1ccc(OC)cc1,inactive,inactive,inactive,inactive,inactive,–,inactive,inactive,inactive,inactive
CCCCOCCOC(=O)c1cccnc1,inactive,inactive,inactive,inactive,–,inactive,inactive,inactive,inactive,inactive
Nc1ccc(S(=O)(=O)NCc2ccccc2)cc1,inactive,inactive,inactive,inactive,inactive,inactive,inactive,inactive,inactive,inactive
O=C(Oc1ccccc1)c1ccc2ccccc2c1O,inactive,inactive,30.6 µM (active),inactive,–,inactive,inactive,inactive,inactive,inactive
CNCc1ccc(NC(=O)c2c[nH]c3c2C(=O)CCC3)cc1,inactive,inactive,inactive,inactive,–,inactive,inactive,inactive,inactive,inactive
Cc1cccc2sc(N)nc12,inactive,inactive,inactive,inactive,–,inactive,inactive,inactive,inactive,inactive
FC(F)(F)C(F)(F)C(F)(F)C(F)(F)CCI,inactive,inactive,inactive,–,inactive,inactive,inactive,inactive,inactive,inactive
O=C(NC(Cc1cc(=O)[nH]c2ccccc12)C(=O)O)c1ccc(Cl)cc1 (configuration not stated),inactive,inactive,inactive,–,inactive,inactive,inactive,inactive,inactive,inactive
SCCc1cnccn1,inactive,inactive,43.3 µM (active),30.6 µM (active),–,inactive,inactive,inactive,inactive,inactive
CCN(CC)c1ccc(C(=C2C=CC(=[N+](CC)CC)C=C2)c2ccc(S(=O)(=O)O)cc2S(=O)(=O)[O-])cc1,17.2 µM (active),inactive,inactive,30.6 µM (active),24.3 µM (active),–,–,inactive,inactive,inactive
Nc1ccc(F)cc1,inactive,28.5 µM (active),inactive,–,inactive,inactive,inactive,inactive,inactive,inactive
CC1=CC[C@@]23C[C@@H]1C(C)(C)[C@@H]2CC[C@H]3C,inactive,inactive,inactive,inactive,inactive,–,inactive,inactive,inactive,inactive
CC1CCc2nccnc21 (configuration not stated),inactive,inactive,inactive,–,inactive,inactive,inactive,inactive,inactive,inactive
CC[C@H]1OC(=O)[C@H](C)[C@@H](O[C@H]2C[C@@](C)(OC)[C@@H](O)[C@H](C)O2)[C@H](C)[C@@H](O[C@@H]2O[C@H](C)C[C@H](N(C)C)[C@H]2O)[C@](C)(O)C[C@@H](C)/C(=N\OCOCCOC)[C@H](C)[C@@H](O)[C@]1(C)O,7.19 µM (active),inactive,inactive,inactive,–,inactive,inactive,inactive,–,–
O=C(O)c1cccc(Oc2ccccc2)c1,inactive,inactive,inactive,inactive,inactive,inactive,inactive,–,inactive,inactive
CCOc1ncc(F)c(=O)[nH]1,inactive,inactive,inactive,inactive,–,inactive,inactive,inactive,inactive,inactive
C[C@H](CS)C(=O)N1CCC[C@H]1C(=O)O,inactive,inactive,inactive,inactive,inactive,–,inactive,inactive,inactive,inactive

Compound,Potency [1],Potency [2],Potency [3],Potency [4],Potency [5],outcome [6],Potency [7],Potency [8],outcome [9],outcome [10]
COc1ccc(C)cc1,inactive,inactive,inactive,–,inactive,inactive,inactive,inactive,–,–
CCCCCCCCCCCC(=O)OCC(O)CO (configuration not stated),inactive,inactive,inactive,inactive,–,inactive,inactive,inactive,inactive,inactive
CC/C=C\C/C=C\C/C=C\CCCCCCCC(=O)OCC,inactive,inactive,inactive,–,inactive,inactive,inactive,inactive,inactive,inactive
Cc1ccccc1S(N)(=O)=O,inactive,inactive,inactive,–,inactive,inactive,inactive,inactive,inactive,inactive
CN1C(CSCC(F)(F)F)Nc2cc(Cl)c(S(N)(=O)=O)cc2S1(=O)=O (configuration not stated),inactive,inactive,inactive,–,inactive,inactive,inactive,inactive,–,–
O=C1OC[C@H](Cc2cccc(O)c2)[C@H]1Cc1cccc(O)c1,inactive,inactive,inactive,inactive,–,inactive,inactive,inactive,inactive,inactive
Cc1ccc2nc(N)[nH]c(=O)c2c1Sc1ccncc1,inactive,inactive,–,inactive,inactive,inactive,inactive,inactive,inactive,inactive
CC(=O)OCCC(C)CC(C)(C)C (configuration not stated),inactive,inactive,–,inactive,–,inactive,inactive,inactive,–,–
O=C(/C=C/c1ccc([N+](=O)[O-])cc1)c1ccccc1,inactive,inactive,–,inactive,inactive,inactive,inactive,–,–,–
O=C(O)CCC(=O)c1ccc(-c2ccccc2)cc1,inactive,inactive,–,–,inactive,inactive,inactive,–,–,–
CCCCCCC(O)CCOC(C)=O (configuration not stated),inactive,inactive,inactive,–,inactive,inactive,inactive,inactive,inactive,inactive
CC1CCC(C(C)CS)CC1S (configuration not stated),inactive,inactive,inactive,–,inactive,–,54.9 µM (active),–,inactive,inactive
O=[N+]([O-])c1ccc2ncccc2c1,inactive,inactive,inactive,–,inactive,inactive,inactive,inactive,inactive,inactive
C=CC(=O)O,inactive,inactive,inactive,–,–,inactive,inactive,inactive,–,–
CS(=O)(=O)c1ccc([C@@H](C[C@H]2CCC(=O)C2)C(=O)Nc2cnccn2)cc1Cl,inactive,inactive,inactive,–,inactive,inactive,inactive,inactive,inactive,inactive
CC(CO)(CO)C(=O)O,inactive,inactive,–,inactive,inactive,inactive,inactive,inactive,–,–
CC(=O)C(=O)CC(C)C,inactive,inactive,–,–,inactive,inactive,inactive,inactive,inactive,inactive
CCCc1nc2c(C)cc(-c3nc4ccccc4n3C)cc2n1Cc1ccc(-c2ccccc2C(=O)O)cc1,inactive,inactive,inactive,–,inactive,inactive,inactive,–,inactive,inactive
CC(=O)C(C)=O,inactive,inactive,–,–,inactive,inactive,inactive,inactive,–,–
CCCCCCCC/C=C/C(=O)O,inactive,inactive,–,inactive,inactive,inactive,inactive,inactive,inactive,inactive
CC(=O)OCC(=O)[C@@]1(OC(C)=O)[C@@H](C)C[C@H]2[C@@H]3C[C@H](F)C4=CC(=O)C=C[C@]4(C)[C@@]3(F)[C@@H](O)C[C@@]21C,inactive,0.237 µM (active),–,–,inactive,inactive,inactive,–,–,–
CCN(Cc1cccc(S(=O)(=O)O)c1)c1ccc(C(=C2C=CC(=[N+](CC)Cc3cccc(S(=O)(=O)O)c3)C=C2)c2ccccc2S(=O)(=O)[O-])cc1,17.3 µM (active),inactive,inactive,–,13.7 µM (active),–,–,inactive,inactive,inactive
Cc1ccc(S(=O)(=O)NC(=O)NC2CCCCC2)cc1,inactive,inactive,inactive,–,inactive,inactive,inactive,inactive,inactive,inactive
Cc1oc(=O)oc1COC(=O)[C@@H]1N2C(=O)[C@@H](NC(=O)[C@H](N)c3ccccc3)[C@H]2SC1(C)C,inactive,inactive,inactive,–,inactive,inactive,inactive,inactive,inactive,inactive
